Source: PubChem BioAssay
KB-V1 cytotox: kills drug-selected multidrug resistant KB-V1 cells. KB-V1 MDR cells viability, CellTiter-Glo, 72 h. Potency, µM (top dose mostly 46.1 µM), actives largely listed as cytotoxic. 400,000 compounds, 3.4% hits. AID 1347076; note: potency is the fitted concentration of half-maximal effect; % is set by controls: 0 for no effect and ±100 for the full control effect; nearly all actives have a fitted effect of over 60% in size
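Readout: CellTiter-Glo luminescence, 10 min after addition. Cells: KB-V1 MDR subline, 72 h at 37 degrees C with compound. Analysis: corrected, normalized data fitted to concentration-effect curves.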
KB-3-1 tox: KB-3-1 parental cell cytotoxicity | Potency, µM (highest dose often 46.1 µM), hits mostly cytotoxic | 400,000 compounds, 1.4% hits | KB-3-1 viability, CellTiter-Glo ATP luminescence, 72 h | AID 1347075; note: potency is the fitted concentration of half-maximal effect; % is set by controls: 0 for no effect and ±100 for the full control effect; nearly all actives have a fitted effect of over 60% in size
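KB-3-1 parental drug-naive adenocarcinoma cells in DMEM/10% FBS, incubated 72 h at 37 C with pin-transferred compounds across a concentration series. Viability by CellTiter-Glo luminescence; concentration-response curves fitted after normalization.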
IL1B secr inh: inhibitors of inflammasome signaling (IL-1 beta secretion). THP-1 LPS/ATP IL-1B secretion, AlphaLISA, 16 h; active compounds read low. activity change, % at 57.5 µM. 360,000 compounds, 4.7% hits. AID 743279; in the data active = activity change below about -50%; inconclusive = mostly about -30% to -49%; note: % is set by controls: 0 for no effect and ±100 for the full control effect
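Secreted IL-1B measured by AlphaLISA bead assay after 16 h compound exposure of THP-1 cells; compounds (final up to 57.5 uM) added 1 h before LPS (250 ng/mL) and ATP (1.25 mM) stimulation; lower signal means less secretion.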
MCF10A rerep: induces DNA re-replication in MCF 10a normal breast cells | 350,000 compounds, 2.9% hits | MCF 10A DNA re-replication, Hoechst nuclear intensity, 48 h | Potency, µM (doses to about 46.1 µM), for inactives: at the top dose activity, positive = re-replication, most hits filed as activators | AID 624296; note: potency is the fitted concentration of half-maximal effect; % of control where 0% means no effect; nearly all actives have a fitted effect of over 50% in size
SW480 rerep: inducers of DNA re-replication in SW480 colon cancer cells; SW480 DNA re-replication, Hoechst DNA content imaging, 48 h; Potency, µM (titrated, usually from 46.1 µM), for the others: at the highest dose re-replication activation, actives largely listed as activators; 340,000 compounds, 1.8% hits; note: potency is the fitted concentration of half-maximal effect; % of control where 0% means no effect; nearly all actives have a fitted effect of over 55% in size
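Cells (250 per well) received 23 nL compound or DMSO by pin tool and were kept 48 hr at 37 C, 5% CO2. Nuclei were then stained with Hoechst for 40 min and scanned for DNA content.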
Active calls of the source: *; i = inactive; ? = inconclusive; . = not tested or not shown. Only some compounds are listed: those with a hit (about 9.9% of all), similar ones and a draw of the others. Unless noted, calls come from the whole dose curve; as a rule, active = well fitted curve in the direction sought with a large enough effect; inconclusive = small, poorly fitted or top-dose-only effect, or another doubt; inactive = no such curve, though single readings can be large; an effect the other way counts as inactive or inconclusive.

SMILES	KB-V1 cytotox	KB-3-1 tox	IL1B secr inh	MCF10A rerep	SW480 rerep
COc1ccc(NS(=O)(=O)c2cccc(C(=O)NCc3ccccc3CN3CCOCC3)c2)cc1	i	?	-11.0	?	?
COc1cc(OC)c(C2C=CC(=O)CC2)c(OC)c1 (centres undefined)	i	?	?	.	.
CCOC(=O)N1CCN(S(=O)(=O)c2ccc3c(c2)oc(=O)n3C)CC1	23.1µM*	i	5.9	1.6%	-1.8%
Cc1ccc(-c2nc(NCCN(C)C)c3ccccc3n2)cc1	?	?	-95.5*	-15.0%	?
CCOC(=O)c1c(C)sc2c1N(C(=O)CCl)c1cc(Cl)ccc1S2	?	?	-101.1*	?	?
O=C(NCC(c1ccco1)N1CCCC1)c1ccc(Cl)c(S(=O)(=O)N2CCc3ccccc32)c1 (centres undefined)	1.64µM*	2.31µM*	-54.9*	?	?
CCNc1nc(CN2CCOCC2)nc2sc3c(c12)CCC3	i	i	-14.8	-9.3%	6.5%
Cc1ccccc1CN(C)CCS(=O)(=O)c1cc(Cl)ccc1Cl	?	?	?	9.2µM*	18.4µM*
Cc1ccccc1OCCC(=O)Nc1ccc2c(C)cc(=O)oc2c1	i	i	-3.6	6.0%	-1.2%
O=C(O)c1ccc(NS(=O)(=O)c2cccc(C(=O)Nc3cccc(C(=O)O)c3)c2)cc1	i	i	9.3	-13.3%	16.0%
CCn1c(=O)cc(SCC(=O)Nc2ccc3c(c2)OCO3)c2ccccc21	16.4µM*	i	-20.0	-3.6%	-9.5%
O=C(Nc1ccc(Cl)cc1)c1ccc(-n2cccn2)c([N+](=O)[O-])c1	14.6µM*	?	-21.0	?	3.8%
Cn1c(CNc2ccc(Br)cc2)nc2ccccc21	14.6µM*	?	?	21.8%	4.2%
O=C(NCc1ccccc1)[C@@H]1CCCN1C(=O)[C@@H]1CCCN1C(=O)c1cccc2ccccc12	i	?	-16.2	.	.
COc1ccc(C(=O)/C=C/c2ccc(O)cc2)c2c1CC(O)C(C)(C)O2 (centres undefined)	?	?	-92.5*	97.0%	14.1%
Oc1c(C(c2ccc(Cl)cc2)N2CCOCC2)sc2nc(-c3ccco3)nn12 (centres undefined)	i	i	.	.	.
NC(=O)c1nsc(C(=O)N(CC(=O)NCc2ccccc2)c2ccc(F)cc2)c1N	i	i	-10.8	12.2%	-2.8%
CCOC(=O)c1c(NC(=O)COC(=O)Cc2ccccc2[N+](=O)[O-])sc(C(=O)N(C)C)c1C	i	i	23.3	2.2%	-18.8%
OCC1(CCOc2ccccc2)CCN(CC2=Cc3cc(Cl)ccc3OC2)CC1	i	i	-92.7*	?	?
O=C(Nn1cnnc1)c1cc(Cl)cc(Cl)c1	i	i	12.5	8.4%	-0.7%
Cc1ccc(SCCN2CCC(O)CCC2=O)cc1 (centres undefined)	i	i	11.1	-4.9%	15.4%
O=C(Nc1oc2ccccc2c(=O)c1-c1ccc(Cl)cc1)c1ccco1	i	i	15.2	6.4%	18.2%
COc1ccc(C(=O)N[C@H](C(=O)NC2CCCCC2)C(C)C)cc1	i	i	-7.6	0.9%	1.1%
O=c1c2c(nc3c(-c4cccc5ccccc45)c[nH]n13)CCC2	i	i	9.5	11.2µM*	-6.0%
O=C(NCCO)C(=O)NCC1OCCCN1S(=O)(=O)c1cc(F)ccc1F (centres undefined)	i	i	-13.5	0.3%	-4.0%
SMILES	KB-V1 cytotox	KB-3-1 tox	IL1B secr inh	MCF10A rerep	SW480 rerep
COc1ccc(NC(=O)Cn2c(=O)n(-c3ccccc3)c(=O)c3c4c(sc32)CCCC4)cc1	i	i	.	.	.
O=C1CCCC2=C1C1(CCCC1)N=C(Nc1nc3cc4ccccc4cc3o1)N2	i	i	.	.	.
COc1ccc(CNc2ccc(C)c(C)c2)cc1	i	i	6.9	7.9%	-4.2%
Cc1ccc(-c2nnc(N3CCN(c4ccccn4)CC3)c3ccccc23)cc1	?	?	-89.4*	?	17.8%
CN1CCN(S(=O)(=O)c2ccc(Nc3ccc(F)cc3)c([N+](=O)[O-])c2)CC1	?	i	20.0	?	29.1µM*
COC(=O)C1(C)COP(=O)(Nc2ccc(OC)cc2)OC1 (centres undefined)	i	i	23.8	.	.
O=C(COC(=O)CCS(=O)(=O)c1ccccc1)Nc1ccc(N2CCCCC2)cc1	i	i	-7.2	5.2%	-3.5%
CCCOc1ccc(NC(=O)C2CC(=O)N/C(=N/N=C(C)/C=C/c3ccc(N(C)C)cc3)S2)cc1 (centres undefined)	16.4µM*	?	-16.9	5.17µM*	18.4µM*
O=[N+]([O-])c1ccc(Cl)cc1N/N=C/c1ccncc1	i	i	-12.1	13.8%	-1.6%
COc1ccc2c(c1)[C@H]1[C@H](CO2)[C@H](c2ccccc2)[C@]2(C)C(=O)Nc3ccc(Cl)cc3C(=O)N12	i	i	-53.7*	7.3%	?
CN(Cc1nc(-c2ccncc2)no1)S(=O)(=O)c1ccccc1	i	i	-4.5	-0.2%	-2.4%
Cc1[nH]n(-c2cccc3ccccc23)c(=O)c1C=Nc1ccc2[nH]c(=O)[nH]c2c1	i	i	22.3	-3.8%	4.5%
Cc1ccc(C(=O)CN(Cc2ccccc2)C2=NCCS2)cc1	16.4µM*	i	?	4.9%	12.1%
COc1ccc(NC(=O)CSc2oc(-c3ccc(F)cc3)nc2S(=O)(=O)c2ccc(C)cc2)c(OC)c1	i	i	.	.	.
C/C(=N\NC(=O)c1ccc([N+](=O)[O-])c(C)c1)c1ccccc1Cl	?	i	-70.1*	-20.5%	1.2%
COc1cccc(Nc2nc(NCC3CCCO3)c3ccccc3n2)c1 (centres undefined)	2.31µM*	?	-121.5*	?	2.7%
Cc1ccccc1NC(=O)/C(C#N)=C/c1ccsc1	i	i	-9.3	?	0.2%
CCOc1ccc(CCNC(=O)CCCc2nnc3n(C)c(=O)c4sccc4n23)cc1OCC	i	i	.	.	.
COc1ccc(-c2nc(C#N)c(NC(C)C)o2)cc1	i	i	-50.5*	8.6%	10.2%
O=C(CCC(=O)OCC(=O)c1ccc(Cl)cc1)Nc1ccc(Oc2ccccc2)cc1	i	i	.	.	.
